Screening results deposited in PubChem by National Center for Advancing Translational Sciences (NCATS).
Rows were chosen to be rich in hits. Some 2.8% of all compounds tested hit in one or more screens of this group.
PTHR1 ag – agonists of human PTHR1 parathyroid hormone receptor. Q03431. HEK293 GP2 PTHR1 cells, GloSensor cAMP luminescence, 1 h. Potency, µM (titrated, usually from 115 µM), usual class: activators. 0.075% of 410,000 active. AID 743266; further: nearly all actives have a fitted effect of over 55% in size
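HEK-293-derived GP2 cells expressing PTHR1 and a GloSensor cAMP reporter, 3,000/well, plated overnight, given luciferin plus IBMX (each 0.5 mM as added) for 1 h at 37 °C, then compound for 1 h at 37 °C. Luminescence was read after 15 min at room temperature.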
D3 ag – agonists of human D3 dopamine receptor. P35462. D3R DiscoveRx beta-arrestin cells, luminescence, 90 min. max activation, %. 0.58% of 410,000 active. AID 652048; in the data active means max activation above about 30%
Target sequence (P35462 whole entry, looked up): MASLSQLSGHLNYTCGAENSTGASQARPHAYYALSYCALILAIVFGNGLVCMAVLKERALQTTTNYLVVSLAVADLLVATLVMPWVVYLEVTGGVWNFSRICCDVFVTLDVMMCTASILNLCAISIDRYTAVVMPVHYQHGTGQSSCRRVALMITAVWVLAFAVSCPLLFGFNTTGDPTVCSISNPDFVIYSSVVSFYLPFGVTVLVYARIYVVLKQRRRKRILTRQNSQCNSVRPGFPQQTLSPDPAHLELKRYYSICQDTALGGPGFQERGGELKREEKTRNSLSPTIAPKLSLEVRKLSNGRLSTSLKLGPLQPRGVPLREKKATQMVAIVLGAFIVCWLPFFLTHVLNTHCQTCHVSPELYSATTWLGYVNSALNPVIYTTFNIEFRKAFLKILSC
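Agonist mode: compounds and dopamine controls were applied to plated cells for 90 min at 37 degrees C after an overnight attachment at 1500 cells/well. Luminescent read-out followed 30 - 60 minutes at room temperature with DiscoveRx detection reagent.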
Integrin act MD – activators of alpha7 integrin expression for muscular dystrophy; Potency, µM (series often up to 38.3 µM), usual class: activators; AID 624291; 0.064% of 350,000 active; alpha7betagal myoblasts, beta-gal FDG fluorescence, 48 h; further: nearly all actives have a fitted effect of over 60% in size
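alpha7betagal+/- myoblasts (passage 13, 250/well) treated 48 h at 37C with compounds at 1:260 dilution of DMSO stock. Lysed, then beta-galactosidase activity read as FDG fluorescence (ex 480/em 540) after 30 min, with pre-read for autofluorescence.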
MBNL1 CUG block – MBNL1-poly(CUG) RNA binding inhibition; Q9NR56; TR-FRET MBNL1-His/biotin-(CUG)12 binding, 665/545 ratio; Potency, µM (top dose mostly 57.5 µM), most hits filed as inhibitors; 0.036% of 280,000 active; AID 2675; active means well fitted inhibition curve with a large enough effect in the signal ratio, with a control signal flat, not every such curve was filed as active; inconclusive means small, poorly fitted or top-dose-only effect, or effect the other way, or a change in a side signal; inactive means no such curve, though single readings can be large or run the other way; the % refers to the signal ratio
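Compounds (final 92 nM to 58 uM) are added to His-tagged MBNL1 and biotin-(CUG)12, then terbium anti-His antibody and streptavidin-XL665 (5 nM final). After 60 min at room temperature, the 665/545 nm ratio is read.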
CBFb-RUNX1 inh – blocks binding between human CBF-beta and RUNX1; Q01196+Q13951; AlphaScreen CBFb-His/RUNX1-biotin binding, biochemical; Potency, µM (top dose mostly 59.8 µM), usual class: inhibitors; 230,000 tested, under 10 active; AID 1477
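Room-temperature protein-protein interaction test with 30 nM each of His-tagged CBF-beta and biotinylated RUNX1, 15 min with compound, then 90 min with nickel plus streptavidin beads. Signal read in AlphaScreen mode.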
DRD3 antagonist – blocks the human D3 dopamine receptor. P35462. D3R cells, DiscoveRx beta-arrestin luminescence, antagonist mode; active compounds read low. max response, negative = inhibition, %. 2.5% of 360,000 active. AID 652054; in the data active means max response below about -50%; inconclusive means no clear call, values can overlap the other calls
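Cells plated overnight at 1500 cells/well, then exposed to library compounds with dopamine controls for 90 minutes at 37 degrees C. DiscoveRx reagent added for 30–60 minutes at room temperature; luminescence read, quantitative HTS format.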
Hits are given with their value; – = inactive; ? = inconclusive; · = not tested or not shown; [ ] = remark or other dose. Unless noted, the call rests on the fitted dose curve; in most records, active means well fitted curve in the direction sought with a large enough effect; inconclusive means small, poorly fitted or top-dose-only effect, or another doubt; inactive means no such curve, though single readings can be large; an effect the other way counts as inactive or inconclusive.

SMILES | PTHR1 ag | D3 ag | Integrin act MD | MBNL1 CUG block | CBFb-RUNX1 inh | DRD3 antagonist
Cc1ccc(S(=O)(=O)Nc2cccc(-c3ccc4nnc(C)n4n3)c2)s1 | – | – | – | – | – | –
c1ccc(-c2nc(N3CCOCC3)c3ccccc3n2)nc1 | – | – | – | – | – | –
Cc1nc(C(F)(F)F)c(C(=O)N/N=C(\N)c2ccccn2)s1 | – | – | – | – | ? | -52
CCN(CC)S(=O)(=O)c1ccc(C(=O)Nc2nnc(COC)o2)cc1 | – | – | ? | – | ? | –
CC(O)[C@@H]1NC(=O)[C@H](Cc2ccccc2)NC(=O)[C@H](C(C)O)NC(=O)[C@H](CCCCN)NC(=O)[C@H](Cc2c[nH]c3ccccc23)NC(=O)[C@H](Cc2ccccc2)NC(=O)[C@H](Cc2ccccc2)NC(=O)[C@H](CC(N)=O)NC(=O)[C@H](CCCCN)NC(=O)[C@@H](NC(=O)CNC(=O)[C@H](C)N)CSSC[C@@H](C(=O)O)NC(=O)[C@H](CO)NC1=O (stereo partly drawn) | · | – | · | · | · | ·
CC1=C(C(=O)Nc2ccc(C)cc2C)C(c2ccc(O)cc2)n2nnnc2N1 (stereo not drawn) | – | – | · | · | · | ·
Cc1ccc(C(C)C)c(OCC(O)CN2CCc3ccccc3C2)c1 (stereo not drawn) | – | – | – | – | · | ?
Cc1ccc(OCCOCCNC(C)(C)C)c([N+](=O)[O-])c1 | – | – | – | – | – | ?
O=C(COC(=O)c1nc(Cl)ccc1Cl)NCc1ccc(Cl)cc1 | – | – | – | · | · | –
N#CC1(NC(=O)CSc2nnc(C3CC3)n2C2CC2)CCCCC1 | – | – | – | · | · | –
CN1CCCN(C(=O)c2cc3c(s2)CCCC3)CC1 | – | – | ? | – | · | -56
C=CCn1c(=O)c2c(nc(-n3nc(C)cc3C)n2C)n(C)c1=O | – | – | – | – | · | –
O=C(NCCCN1CCOCC1)c1c(F)cccc1F | – | – | –[7.66 µM] | – | – | –
CCC(C)NCCCCOc1ccc(C)cc1[N+](=O)[O-] (stereo not drawn) | – | – | –[7.66 µM] | – | – | -93
Cc1ccc2nc(/C(C#N)=C\c3ccc(N4CCCCC4)c([N+](=O)[O-])c3)[nH]c2c1 | – | – | – | ? | – | -70
Nc1nc(SCc2ccc(Cl)cc2Cl)nc2nc3c(cc12)CCCC3 | – | – | – | · | – | -57
COc1cc2c(cc1NC(=O)c1cc(-c3cccnc3)nc3ccc(C)cc13)oc1ccccc12 | ? | 56 | – | – | – | –
Cc1ccc(/C=C2/SC(=S)N(c3ccc(S(=O)(=O)Nc4nccs4)cc3)C2=O)cc1 | – | – | – | – | – | ?
COC(=O)c1cccc(CC2(C)C(=O)Nc3ccc(OC(F)(F)F)cc32)c1 (stereo not drawn) | – | – | · | · | · | –
O=C(C1CCN(CC2CC=CCC2)CC1)N(CCc1ccccc1)Cc1ccccc1 (stereo not drawn) | – | – | – | –[11.5 µM] | – | -61
CCn1c(C(=O)NCc2ccc(OC(C)C)cc2)cc2oc3ccccc3c21 | – | – | · | · | · | ·
OCCC1CN(Cc2ccc(F)cc2)CCN1CCCc1ccccc1 (stereo not drawn) | – | – | – | – | · | -58
Cc1cc(S(=O)(=O)c2ccc([N+](=O)[O-])cn2)ccc1Br | – | – | – | · | · | -72.9
Cc1ccnc2nc(NC(=O)c3ccco3)nn12 | – | – | – | – | · | -66
Cc1ccc(/C(=C\CN2CCCC2)c2cccc(/C=C/C(=O)O)n2)cc1 | · | – | · | · | · | ·
COc1ccccc1N=c1scc(-c2ccc3c(c2)NC(=O)CO3)n1CC1CCCO1 (stereo not drawn) | – | – | – | – | – | -75
Cc1nc(-c2ccccc2O)n(S(=O)(=O)N(C)C)n1 | – | 31 | – | – | – | –
COc1cc(C(C)=O)ccc1OCC(O)CN1CCN(c2ccccn2)CC1 (stereo not drawn) | – | 78 | – | – | · | –
COc1cc2[nH]c(=O)n(CCC(=O)NCCCN3CCN(c4ccccc4F)CC3)c(=O)c2cc1OC | – | 30 | – | · | – | ?
